Read-out in assay [1]: sulfotransferase 2A1 (SULT2A1), SULT2A1 (gene 6822)
The experiment in a line: LTEA_HepaRG_SULT2A1: Life Technologies and Expression Analysis (LTEA) Assay for sulfotransferase 2A1 (SULT2A1) using HepaRG (AID 2283531; active means hit-call score of the fitted dose curve at least 0.9, where 1 is the maximum; inactive means score below 0.9). Particulars: mRNA level, 48 h; actives raise or lower the signal. The essentials: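 Cells were plated and cultured 48 h, switched to serum-free induction medium, then dosed in duplicate for 48 h (8 concentrations, max 100 uM). RNA was isolated and SULT2A1 expression measured by qRT-PCR; gain or loss of signal fitted relative to DMSO.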

Read-out in assay [2]: Transforming Growth Factor (TGFA), TGFA (gene 7039)
The experiment in a line: LTEA_HepaRG_TGFA: Life Technologies and Expression Analysis (LTEA) Assay for Transforming Growth Factor (TGFA) using HepaRG (AID 2283532; active means hit-call score of the fitted dose curve at least 0.9, where 1 is the maximum; inactive means score below 0.9). The settings on record: mRNA level, 48 h; actives raise or lower the signal. The essentials:
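TGFA transcript quantified by qRT-PCR (Fluidigm arrays) against three housekeeping genes, after 48 hours chemical treatment of HepaRG cells. Top concentration 100 uM with half-log dilutions, 8 points, duplicates, 0.5% DMSO.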

Read-out in assay [3]: Transforming Growth Factor (TGFB1), TGFB1 (gene 7040)
The assay can be described thus: LTEA_HepaRG_TGFB1: Life Technologies and Expression Analysis (LTEA) Assay for Transforming Growth Factor (TGFB1) Transporter using HepaRG (AID 2283533; active means hit-call score of the fitted dose curve at least 0.9, where 1 is the maximum; inactive means score below 0.9). Particulars: mRNA level, 48 h; actives raise or lower the signal. The essentials:
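Expression change of TGFB1 in human HepaRG cells is measured after a 48 h chemical exposure, up to 100 uM in 0.5% DMSO vehicle. Curves are fitted in both directions relative to the DMSO baseline.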

Read-out in the next assay: TIMP1, TIMP1 (gene 7076)
The assay can be described thus: LTEA_HepaRG_TIMP1: Life Technologies and Expression Analysis (LTEA) Assay for TIMP1 using HepaRG (AID 2283534; active means hit-call score of the fitted dose curve at least 0.9, where 1 is the maximum; inactive means score below 0.9;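 on outcome: TaqMan qRT-PCR signal normalized to ACTB GAPDH and POLR2A housekeeping genes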). Particulars: mRNA level, 48 h; actives raise or lower the signal. The essentials:
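We dosed human liver HepaRG cultures for 48 hours with up to 100 uM test chemical and measured TIMP1 expression by qRT-PCR. Activity in either direction is fitted relative to the 0.5% DMSO vehicle.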

Read-out in assay [4]: Thyroid Hormone Responsive (THRSP), THRSP (gene 7069)
The assay can be described thus: LTEA_HepaRG_THRSP: Life Technologies and Expression Analysis (LTEA) Assay for Thyroid Hormone Responsive (THRSP) using HepaRG (AID 2283536; active means hit-call score of the fitted dose curve at least 0.9, where 1 is the maximum; inactive means score below 0.9). The settings on record: mRNA level, 48 h; actives raise or lower the signal. The essentials: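 THRSP transcript quantified by Fluidigm qRT-PCR against three housekeeping genes after 48 h chemical exposure of HepaRG cells in serum-free induction medium; eight-point half-log series, top 100 uM, 0.5% DMSO vehicle, duplicate wells.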

Read-out in assay [5]: Cellular tumor antigen p53 (Homo sapiens) (UniProt P04637)
The assay can be described thus: LTEA_HepaRG_TP53: Life Technologies and Expression Analysis (LTEA) Assay for Tumor Protein P53 (TP53) using HepaRG (AID 2283537; active means hit-call score of the fitted dose curve at least 0.9, where 1 is the maximum; inactive means score below 0.9). The settings on record: mRNA level, 48 h; actives raise or lower the signal. The essentials: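 Gain or loss of TP53 mRNA signal is scored relative to 0.5% DMSO after 48 h chemical treatment of HepaRG liver cells, tested in duplicate at eight half-log concentrations up to 100 uM.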

Read-out in assay [6]: UDP glucuronosyltransferase (UGT1A1), UGT1A1 (gene 54658)
The experiment in a line: LTEA_HepaRG_UGT1A1: Life Technologies and Expression Analysis (LTEA) Assay for UDP glucuronosyltransferase (UGT1A1) using HepaRG (AID 2283538; active means hit-call score of the fitted dose curve at least 0.9, where 1 is the maximum; inactive means score below 0.9). The settings on record: mRNA level, 48 h; actives raise or lower the signal. The essentials:
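Cells are plated, cultured 48 h, switched to serum-free induction medium, then dosed 48 h at eight concentrations (max 100 uM, 0.5% DMSO). RNA is isolated and UGT1A1 expression measured by qRT-PCR; changes versus DMSO are fitted in both directions.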

Read-out in assay [7]: UDP glucuronosyltransferase (UGT1A6), UGT1A6 (gene 54578)
The assay can be described thus: LTEA_HepaRG_UGT1A6: Life Technologies and Expression Analysis (LTEA) Assay for UDP glucuronosyltransferase (UGT1A6) using HepaRG (AID 2283539; active means hit-call score of the fitted dose curve at least 0.9, where 1 is the maximum; inactive means score below 0.9). Particulars: mRNA level, 48 h; actives raise or lower the signal. The essentials:
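Endpoint is UGT1A6 transcript induction or loss in a human liver cell line, quantified by TaqMan qRT-PCR 48 h after dosing. Concentrations ran from 100 uM downward in half-log steps in 0.5% DMSO; activity was fitted in both directions versus vehicle.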

Read-out in assay [8]: X-box binding protein 1 (XBP1), XBP1 (gene 7494)
The assay can be described thus: LTEA_HepaRG_XBP1: Life Technologies and Expression Analysis (LTEA) Assay for X-box binding protein 1 (XBP1) using HepaRG (AID 2283540; active means hit-call score of the fitted dose curve at least 0.9, where 1 is the maximum; inactive means score below 0.9). Particulars: mRNA level, 48 h; actives raise or lower the signal. The essentials: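 Human HepaRG monolayers receive test chemical for 48 h across an eight-point half-log series starting at 100 uM. XBP1 mRNA gain or loss is scored against DMSO by qRT-PCR.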

Assay [9] is described as follows: LTEA_HepaRG_LDH_cytotoxicity: Cytotoxicity Assessment in the Life Technologies and Expression Analysis (LTEA) Assay (AID 2283563).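 On AC50: LDH activity released into spent culture medium as a marker of cell death.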 The essentials: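 Human HepaRG hepatic cells are treated with test chemicals for 48 h at up to 100 uM in 0.5% DMSO. Cytotoxicity is scored from medium LDH against the vehicle control.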
Assay [10] is described as follows: ATG_XTT_Cytotoxicity: Cytotoxicity Assessment in the Attagene TRANS-FACTORIAL HepG2 Assay (AID 2283584).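 On AC50: XTT signal for cell number as viability in transfected HepG2 cells; cells exposed to compound for 24 h before reading; active means loss of viability signal versus DMSO baseline.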 The essentials: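 Transfect HepG2 with GAL4-UAS reporter units, dose compound, incubate 24 h, then measure viable cell number by XTT. Fit concentration response against DMSO baseline.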
A short description of assay [11]: TOX21_p53_BLA_p2_viability: Viability Assessment in the Tox21 HCT-116 p53 Agonism Beta-lactamase Assay, Phase 2 (AID 2283591).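 Further: compound exposure lasted 16 h at 37 °C; actives lower the ATP signal meaning cytotoxicity.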 The essentials: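 Cytotoxicity readout: CellTiter-Glo ATP luminescence, 30 min at room temperature, after the beta-lactamase read. Cells were HCT116 exposed 16 h at 37C to compounds pin-transferred at 217-fold dilution from DMSO stocks.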

For assay [12], the target named is Cellular tumor antigen p53 (Homo sapiens) (UniProt P04637). The experiment in a line: TOX21_p53_BLA_p2_ratio: Tox21 HCT-116 p53 Agonism Beta-lactamase Assay, Ratio, Phase 2 (AID 2283592). The essentials:
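Cleaved-to-uncleaved substrate ratio (460 vs 530 nm) measured in HCT116 cells with an inducible beta-lactamase reporter linked to p53 activity. Compounds incubated 16 h at 37C before 2 h room-temperature CCF4-AM loading.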

The nature of assay [13]: TOX21_p53_BLA_p3_viability: Viability Assessment in the Tox21 HCT-116 p53 Agonism Beta-lactamase Assay, Phase 3 (AID 2283593).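 Further: cells exposed to compound for 16 h before reading.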 The essentials:
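Cellular ATP was quantified by CellTiter-Glo luminescence, read after 30 min at room temperature. Beforehand, HCT116 cells (4000/well) received compound 5 h post-seeding, 217-fold diluted from DMSO, then incubated 16 h at 37C.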

Assay [14] concerns the target Cellular tumor antigen p53 (Homo sapiens) (UniProt P04637). The assay can be described thus: TOX21_p53_BLA_p3_ratio: Tox21 HCT-116 p53 Agonism Beta-lactamase Assay, Ratio, Phase 3 (AID 2283596). The essentials: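 Cells were seeded at 4000/well, rested 5 h at 37C, then dosed with DMSO compound solutions (217-fold dilution) for 16 h. CCF4-AM substrate was loaded for 2 h at room temperature, and the 460/530 nm emission ratio was fitted for gain of signal versus DMSO.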

Assay [15] has the same target. The experiment in a line: TOX21_p53_BLA_p5_ratio: Tox21 HCT-116 p53 Agonism Beta-lactamase Assay, Ratio, Phase 5 (AID 2283599). The essentials:
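Beta-lactamase reporter ratio (blue 460 nm over green 530 nm, 405 nm excitation) after 2 h CCF4-AM loading, in HCT-116 cells exposed 16 h at 37 C to compounds pinned at 217-fold dilution. Increases relative to DMSO baseline scored.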

The target is the same in assay [16]. The assay can be described thus: TOX21_p53_BLA_p4_ratio: Tox21 HCT-116 p53 Agonism Beta-lactamase Assay, Ratio, Phase 4 (AID 2283601). The essentials: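 Signal is the blue/green (460nm/530nm) ratio of cleaved versus uncleaved CCF4-AM substrate, read after 2 h substrate loading. Cells were HCT116 carrying the p53-responsive beta-lactamase reporter, dosed 16 h at 37C, 5% CO2; CellTiter-Glo measured in parallel.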

The nature of assay [17]: Tanguay_ZF_120hpf_MORT_legacy: (Legacy) Oregon State University Tanguay Lab 120 Hour Post-fertilization zebrafish Assay for Mortality (AID 2283633).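 On AC50: fitted as increase in binary mortality versus DMSO negative control.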 The essentials: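 Mortality endpoint from a multiplexed whole-embryo zebrafish screen. Dechorionated wild-type embryos received compound at 6 hpf and remained under static exposure at 28C until 120 hpf, with death noted as a present/absent call.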

The nature of assay [18]: TOX21_p53_BLA_p4_viability: Viability Assessment in the Tox21 HCT-116 p53 Agonism Beta-lactamase Assay, Phase 4 (AID 2283597).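 Further: hits lower the luminescence signal meaning cytotoxicity.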 The essentials:
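Viability is taken as cellular ATP: after 16 h compound exposure of HCT116 cells and a 2 h room-temperature CCF4-AM substrate step, CellTiter-Glo reagent is added and luminescence is measured 30 min later.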

Assay [19] can be described thus: TOX21_p53_BLA_p5_viability: Viability Assessment in the Tox21 HCT-116 p53 Agonism Beta-lactamase Assay, Phase 5 (AID 2283600). The essentials:
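Viability is taken from cellular ATP content, measured by luciferase luminescence in the same wells after the beta-lactamase ratio read. Cells are seeded at 4000 per well and exposed to DMSO-dissolved compounds, diluted 217-fold, for 16 h.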

In PubChem BioAssay (EPA / NIEHS) one finds outcome and AC50 data, which are given here for 6 compounds.

Molecules are shown by their SMILES. Several values for one entry are separate records, joined by “and”; a condition that tells them apart may be missing. Identical values can stand only once. Results filed as inconclusive are left out. Some structures have more than one record in an assay (separate samples or runs), and their calls can disagree. Activity calls are given as the source filed them. How the source made its calls, unless noted: active means hit-call score of the fitted dose curve at least 0.9, where 1 is the maximum; inconclusive means response in the unintended direction; inactive means score below 0.9.

Chain of Cellular tumor antigen p53 (Homo sapiens) (P04637 whole entry, looked up): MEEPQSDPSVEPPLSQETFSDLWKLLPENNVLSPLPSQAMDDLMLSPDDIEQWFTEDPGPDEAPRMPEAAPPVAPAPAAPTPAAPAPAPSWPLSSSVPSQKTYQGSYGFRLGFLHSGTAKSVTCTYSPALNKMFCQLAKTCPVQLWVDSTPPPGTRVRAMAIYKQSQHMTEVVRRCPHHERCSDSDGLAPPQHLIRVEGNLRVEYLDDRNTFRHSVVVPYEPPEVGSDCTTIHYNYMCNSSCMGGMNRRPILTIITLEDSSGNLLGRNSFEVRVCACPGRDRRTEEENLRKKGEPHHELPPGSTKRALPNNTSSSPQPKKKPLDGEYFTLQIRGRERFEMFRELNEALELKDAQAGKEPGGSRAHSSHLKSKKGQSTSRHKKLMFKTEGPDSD

Regarding `CC(C)(OO)c1ccccc1`, the outcome is “inactive” in assay [1]; “inactive” in [2]; “inactive” in assay [3]; “inactive” with TIMP1, TIMP1 (gene 7076); “inactive” in assay [4]; “inactive” in [5]. The call in [6], in assay [7], in assay [8], in [9], in assay [10] and in assay [11] was inactive. In addition, the outcome in assay [12], in assay [13], in assay [14], in assay [15], in [16] and in assay [17] was inactive.

For the compound `ClCC(Cl)CCl`, the outcome in assay [1] is “inactive”; in [2], “inactive”; in assay [3], “inactive”; with TIMP1, TIMP1 (gene 7076) it was “inactive”; in assay [4] it was “inactive”; in assay [5], “inactive”. Moreover, the result in assay [6], in [7], in [8], in assay [9], in assay [10] and in assay [11] was inactive. Also, the result in [12], in assay [14], in assay [18], in assay [15], in [19] and in assay [16] was inactive. Further, the outcome in [17] was inactive.

One may read the AC50 as the midpoint of the concentration-response curve, whichever way the signal moves. In the case of `O=[N+]([O-])c1ccc(O)c([N+](=O)[O-])c1`, the AC50 in [1] was 17.7 µM (active); with TIMP1, TIMP1 (gene 7076) it was 12.6 µM (active); in assay [4] it was 9.32 µM (active); in assay [5] it was 13.2 µM (active); in assay [6], 13.2 µM (active); in [7], 20.2 µM (active). Besides, the AC50 in assay [8] was 13.2 µM (active); in [9], 88.5 µM (active); in assay [12], 69 µM (active) and 63.7 µM (active); in assay [14] it was 78.5 µM (active); in assay [15], 79.2 µM (active); in assay [17], 26.4 µM (active). In addition, the result in assay [2], in [3], in assay [10], in assay [11], in assay [14] and in assay [18] was inactive. The outcome in assay [15], in assay [19] and in [16] was inactive.

Take `C=C(C)C(=O)[O][Sn]([CH2]CCC)([CH2]CCC)[CH2]CCC`: the concentration at half-maximal activity (AC50) is 76.9 µM (active) in assay [1]; 2.42 µM (active) in [2]; 2.44 µM (active) in [3]; 0.381 µM (active) in [4]; 9.35 µM (active) in assay [6]; 2.63 µM (active) in assay [7]. Further, the AC50 in assay [9] is 4.2 µM (active); in assay [10], 2.32 µM (active); in assay [11] it was 1.88 µM (active); in [12], 41.1 µM (active); in assay [13] it was 1.18 µM (active); in assay [14], 17.5 µM (active). For the same compound, the AC50 in assay [18] is 1.5 µM (active); in [15], 35.9 µM (active); in [19], 1.74 µM (active); in [16], 28.7 µM (active); in [17], 1.77 µM (active). Also, the outcome with TIMP1, TIMP1 (gene 7076) is “inactive”; in assay [5] it was “inactive”; in assay [8] it was “inactive”.

For the compound `O=CC=O`, the compound was classed as inactive in assay [10].

For `C[C@@H]1C[C@@H]([C@H](O)CC2CC(=O)NC(=O)C2)C(=O)[C@@H](C)C1`, the AC50 in assay [1] is 48.9 µM (active); in [2] it was 31.1 µM (active); with TIMP1, TIMP1 (gene 7076), 50 µM (active); in assay [4], 7.51 µM (active); in [5], 12 µM (active); in [6], 36.2 µM (active). For the same compound, the half-maximal activity concentration (AC50) in assay [7] was 39.6 µM (active); in assay [8] it was 16.7 µM (active); in assay [9], 45.1 µM (active); in assay [12], 13.5 µM (active); in assay [18] it was 1.92 µM (active); in assay [17] it was 43.2 µM (active). For the same compound, the compound was classed as inactive in assay [3], in [10], in assay [11], in [12], in assay [13] and in assay [14]. The outcome in assay [18], in assay [15], in assay [19] and in assay [16] was inactive.
